In PubChem BioAssay (NCATS):
Records with an inconclusive call do not appear. The source made the active and inactive calls. Calls come from the whole dose curve; as a rule, active = well fitted curve in the direction sought with a large enough effect; inconclusive = small, poorly fitted or top-dose-only effect, or another doubt; inactive = no such curve, though single readings can be large; an effect the other way counts as inactive or inconclusive.

Experiments:
[1] = Cell Viability - H-4-II-E (AID 543); note: % is set by controls: 0 for no effect and ±100 for the full control effect; nearly all actives have a fitted effect of over 35% in size
Method in brief: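 Rat hepatoma H-4-II-E cells (1500/well) were plated, incubated 5 hr at 37 °C, then exposed to compounds for 40 hr at 37 °C. Cellular ATP was read by CellTiter-Glo luminescence; AC50 came from Hill-equation fits of concentration-response data.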

[2] = Cell Viability - SH-SY5Y (AID 544); details: SH-SY5Y neuroblastoma cell viability; viability change, negative = cytotoxic: at 92.2 µM (top of the series); note: nearly all actives have a fitted effect of over 55% in size
Method in brief: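 Human neuroblastoma SH-SY5Y cells (1500/well) in complete medium were exposed to compounds for 40 hr at 37 °C; intracellular ATP was then quantified by CellTiter-Glo luminescence after 20 min at room temperature. AC50 came from Hill-equation concentration-response fits.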

[3] = Cell Viability - Renal Proximal Tubule (AID 545); note: nearly all actives have a fitted effect of over 40% in size
Method in brief: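 Rat renal proximal tubule primary cells, 1000/well, exposed to compounds for 40 hr at 37 °C in complete medium; cellular ATP read by CellTiter-Glo luminescence. AC50 from concentration-response fitted with standard Hill equation.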

[4] = Cell Viability - Mesenchymal (AID 546);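 note: cells exposed to compound for 40 hours before reading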
Method in brief: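 AC50 values reflect the drop in intracellular ATP in a human kidney mesenchymal line derived from normal glomeruli. Treatment lasts 40 hr at 37 °C in complete medium, and the signal comes from CellTiter-Glo luminescence.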

[5] = Cellular Toxicity (caspase-3) HepG2 (AID 654);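 note: cells exposed to compound for 16 hours before reading; 0% = DMSO alone and 100% = caspase signal from 100 µM tamoxifen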
Method in brief: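 HepG2 cells (1500/well) in complete medium were treated with compounds for 16 hr at 37 °C. Caspase-3/7 activity was then read as luminescence from peptide-aminoluciferin cleavage. AC50 came from Hill fits, normalized to DMSO and 100 uM tamoxifen.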

[6] = Cellular Toxicity (caspase-3) Jurkat (AID 655); details: Jurkat caspase-3 activation, luminescence; caspase-3 activation: at 92.2 µM (top of the series), DMSO = 0%, tamoxifen = 100%;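 note: cells exposed to compound for 16 h at 37 °C before reading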
Method in brief: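 Jurkat cells (5000/well) in complete medium exposed 16 h at 37 C; caspase-3/7 activity read by Caspase-Glo luminescence after 20 min at room temperature. Normalized to DMSO and 100 uM tamoxifen; AC50 from Hill fits.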

[7] = Cellular Toxicity (caspase-3) HUV-EC-C (AID 656)
Method in brief: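 HUV-EC-C cells (1000/well) in complete medium, compound-treated 16 h at 37 °C; caspase-3/7 activity read by Caspase-Glo 3/7 luminescence. Normalized to DMSO (basal) and 100 uM tamoxifen (100%); AC50 from Hill-equation concentration-response fits.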

[8] = Cellular Toxicity (caspase-3) SHSY5Y (AID 657)
Method in brief: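 SH-SY5Y human neuroblastoma cells, 1500/well, exposed to compound for 16 hours at 37 °C in complete medium. Caspase-3/7 activity read by Caspase-Glo luminescence after 1 hr at room temperature, normalized to DMSO and 10 uM staurosporine; AC50 from Hill fit.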

[9] = Cellular Toxicity (caspase-3) BJ (AID 658);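 note: 0% = DMSO basal and 100% = 10 µM staurosporine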
Method in brief: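 Readout: Caspase-Glo 3/7 luminescence increase in BJ cells after 16 hr treatment at 37 °C. Staurosporine and tamoxifen served as positive controls; AC50 values came from Hill modelling of data normalized to DMSO and 10 uM staurosporine.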

[10] = Cellular Toxicity (caspase-3) MRC-5 (AID 659);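 note: 0% = DMSO basal and 100% = 10 µM staurosporine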
Method in brief: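 Concentration-dependent caspase 3/7 activation is measured in human normal lung fibroblasts (MRC-5) following 16-hour treatment. AC50 values come from standard Hill-equation modeling of luminescence normalized to DMSO and 10 uM staurosporine.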

FC(F)(F)c1ccccc1Cl
inactive: Potency [1] | Potency [2] | Potency [3] | Potency [4] | Potency [5] | caspase-3 activation [6] 2.68% | outcome [7] | outcome [8] | outcome [9] | outcome [10]

CC(=O)Nc1ccc(N)cc1
inactive: Potency [1] | Potency [2] | Potency [3] | Potency [4] | Potency [5] | caspase-3 activation [6] 0.0249% | outcome [7] | outcome [8] | outcome [9] | outcome [10]

CCCCCCCCC/C=C/CC1CC(=O)OC1=O (stereo not given)
inactive: Potency [1] | Potency [2] | Potency [3] | Potency [4] | Potency [5] | caspase-3 activation [6] 1.29% | outcome [7] | outcome [8] | outcome [9] | outcome [10]

ON=C1CCCCC1
inactive: Potency [1] | Potency [2] | Potency [3] | Potency [4] | Potency [5] | caspase-3 activation [6] -0.266% | outcome [7] | outcome [8] | outcome [9] | outcome [10]

CCCC(C)CO (stereo not given)
inactive: Potency [1] | Potency [2] | Potency [3] | Potency [4] | Potency [5] | caspase-3 activation [6] 0.921% | outcome [7] | outcome [8] | outcome [9] | outcome [10]

CC(C)(C)OCC1CO1 (stereo not given)
inactive: Potency [1] | Potency [2] | Potency [3] | Potency [4] | Potency [5] | caspase-3 activation [6] 0.113% | outcome [7] | outcome [8] | outcome [10]

CCC(=O)/C=C/C1C(C)=CCCC1(C)C (stereo not given)
inactive: Potency [1] | Potency [2] | Potency [3] | Potency [4] | Potency [5] | caspase-3 activation [6] 2.94% | outcome [7] | outcome [8] | outcome [9] | outcome [10]

CCNS(=O)(=O)c1ccc(C)cc1
inactive: Potency [1] | Potency [2] | Potency [3] | Potency [4] | Potency [5] | caspase-3 activation [6] 2.46% | outcome [7] | outcome [8] | outcome [9] | outcome [10]

Cc1ccc(C)c(O)c1
inactive: Potency [1] | Potency [2] | Potency [3] | Potency [4] | Potency [5] | caspase-3 activation [6] 0.228% | outcome [7] | outcome [8] | outcome [9] | outcome [10]

O=P(O)(OCc1ccccc1)OCc1ccccc1
inactive: Potency [1] | Potency [2] | Potency [3] | Potency [4] | Potency [5] | caspase-3 activation [6] 1.88% | outcome [7] | outcome [8] | outcome [9] | outcome [10]

COC(=O)CS
inactive: Potency [1] | Potency [2] | Potency [3] | Potency [4] | Potency [5] | caspase-3 activation [6] -2.15% | outcome [7] | outcome [8] | outcome [9] | outcome [10]

CC(C)=C1CCC(C)CC1=O (stereo not given)
inactive: Potency [1] | Potency [2] | Potency [3] | Potency [4] | Potency [5] | caspase-3 activation [6] -1.31% | outcome [7] | outcome [8] | outcome [10]

CC(=O)c1cc(C)oc1C
inactive: Potency [1] | Potency [2] | Potency [3] | Potency [4] | Potency [5] | caspase-3 activation [6] 0.691% | outcome [7] | outcome [8] | outcome [9] | outcome [10]

C=CCCCCCC
inactive: Potency [1] | Potency [2] | Potency [3] | Potency [4] | Potency [5] | caspase-3 activation [6] -1.08% | outcome [7] | outcome [8] | outcome [9] | outcome [10]

CC(=O)c1ccc([N+](=O)[O-])cc1
inactive: Potency [1] | Potency [2] | Potency [3] | Potency [4] | Potency [5] | caspase-3 activation [6] 0.818% | outcome [7] | outcome [8] | outcome [10]

CO[Si](CCCNCCC[Si](OC)(OC)OC)(OC)OC
inactive: Potency [1] | Potency [2] | Potency [3] | Potency [4] | Potency [5] | caspase-3 activation [6] 2.91% | outcome [7] | outcome [8] | outcome [9] | outcome [10]

CC(=O)CCc1ccccc1
inactive: Potency [1] | Potency [2] | Potency [3] | Potency [4] | Potency [5] | caspase-3 activation [6] -1.19% | outcome [7] | outcome [8] | outcome [9] | outcome [10]

C=CCOC(=O)COCCC(C)C
inactive: Potency [1] | Potency [2] | Potency [3] | Potency [4] | Potency [5] | caspase-3 activation [6] -0.573% | outcome [7] | outcome [8] | outcome [10]

Cc1cccc2ccccc12
inactive: Potency [1] | Potency [2] | Potency [3] | Potency [4] | Potency [5] | caspase-3 activation [6] -1.75% | outcome [7] | outcome [8] | outcome [9] | outcome [10]

Cc1c(C(=O)O)cccc1[N+](=O)[O-]
inactive: Potency [1] | Potency [2] | Potency [3] | Potency [4] | Potency [5] | caspase-3 activation [6] 1.11% | outcome [7] | outcome [8] | outcome [9] | outcome [10]

CC(O)COC(C)(C)C (stereo not given)
inactive: Potency [1] | Potency [2] | Potency [3] | Potency [4] | Potency [5] | caspase-3 activation [6] 0.633% | outcome [7] | outcome [8] | outcome [9] | outcome [10]

NC(=S)NNC(N)=S
inactive: Potency [1] | Potency [2] | Potency [3] | Potency [4] | Potency [5] | caspase-3 activation [6] 0.7% | outcome [7] | outcome [8] | outcome [9] | outcome [10]

CC(=O)OC(C)=O
inactive: Potency [1] | Potency [2] | Potency [3] | Potency [4] | Potency [5] | caspase-3 activation [6] -0.999% | outcome [7] | outcome [8] | outcome [9] | outcome [10]

NC(=O)c1ccccc1[N+](=O)[O-]
inactive: Potency [1] | Potency [2] | Potency [3] | Potency [4] | Potency [5] | caspase-3 activation [6] -0.0168% | outcome [7] | outcome [8] | outcome [10]

C=C(C)C(=O)OCCCCCC
inactive: Potency [1] | Potency [2] | Potency [3] | Potency [4] | Potency [5] | caspase-3 activation [6] 2.29% | outcome [7] | outcome [8] | outcome [9] | outcome [10]

CC(=O)C1(C)CC2=C(CCCC2(C)C)CC1C (stereo not given)
inactive: Potency [1] | Potency [2] | Potency [3] | Potency [4] | Potency [5] | caspase-3 activation [6] -0.117% | outcome [7] | outcome [8] | outcome [9] | outcome [10]
